# HCMV inh: human cytomegalovirus inhibition | HFF cells, HCMV-luciferase reporter, 72 h; stronger effect = lower value | activity change, negative = inhibition, % at 57.5 µM | hit rate 4.5% among 410,000 | AID 1259415; in the data active = activity change below about -60%; inconclusive = no clear call, values can overlap the other calls; inactive = above about -39%
#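 Human foreskin fibroblasts infected with luciferase-reporter HCMV at MOI 1 PFU/cell, compounds at two doses. Luciferase measured 72 h post infection; normalized to buffer-only basal and Salinomycin (10uM) controls.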
# FMDV inh: antivirals against foot and mouth disease virus; FMDV antiviral cell-based qHTS; Potency, µM (doses to about 57.9 µM), for inactives: top-dose activity change, negative = inhibition, usual class: inhibitors; hit rate 1.2% among 410,000; calls by dose curve; tested in HEK293T cells; also: read-out not given here; potency is read from the fitted curve at half-maximal effect; nearly all actives have a fitted effect of over 45% in size
# MARV entry inh: Marburg virus entry inhibition; Marburg virus pseudotyped entry inhibition, cell reporter; Potency, µM (series often up to 37.8 µM), for the others: at the top dose activity change, negative = inhibition, actives largely listed as inhibitors; hit rate 1.8% among 300,000; calls by dose curve; tested in HEK293 cells; also: potency is read from the fitted curve at half-maximal effect
# LASV entry inh: blocks Lassa virus binding to or entry into cells. Lassa virus pseudotype entry inhibition, cell reporter. Potency, µM (titrated, usually from 37.9 µM), without a hit: at the top dose activity change, negative = inhibition, usual class: inhibitors. hit rate 1.2% among 300,000; calls by dose curve; tested in HEK293 cells; also: potency is read from the fitted curve at half-maximal effect; nearly all actives have a fitted effect of over 50% in size
# Numbers without * were called inactive; ? = inconclusive; nt = not tested or not shown; [ ] = dose if it differs, or a comment. Most compounds without a hit are left out; they make up all but 6.2% or so of the library. % is scaled to controls: 0 for no effect and ±100 for the full control effect.
SMILES,HCMV inh,FMDV inh,MARV entry inh,LASV entry inh
COc1ccccc1CN1CCCC(n2cc(C(=O)N3CCCCC3)nn2)C1 (stereo not given),nt,0%,nt,nt
CC[n+]1ccc(/C=C/c2c[nH]c3ccccc23)cc1,-94*,?,nt,nt
CCn1cc(CNC(=O)c2cc(-c3ccc(C)cc3)nc3ccc(Br)cc23)c(C)n1,25,6%,-1%[46.1 µM],-10%[46.1 µM]
Cc1ccc(C2=Nc3ccccc3N(CC(=O)Nc3cccc(F)c3)C(=O)C2)cc1C,31,29%,nt,?
COc1ccc(-n2c(/C=C3\C(=O)Nc4ccccc43)nc3ccccc3c2=O)cc1,-64*,?,?,?
Cc1ccc(C)c(N2CCN(C(=O)C3CCN(S(=O)(=O)c4c(C)noc4C)CC3)CC2)c1,-68*,?,2%,nt
COc1ccc(NC(=O)COC(=O)c2cccn2C)cc1S(=O)(=O)N1CCCCC1,-69*,-18%,?,9%[46.1 µM]
C=CCn1c(SCc2ccc(C(=O)Nc3nccs3)cc2)nnc1-c1ccc(C)c(Cl)c1,-94*,28µM*,?,11µM*
CCOC(=O)[C@]12CCC=C1N(Cc1ccc(Cl)cc1Cl)C(=O)[C@H](CC(=O)NCC1CCCCC1)C2,-20,31%,nt,nt
CO[C@H]1[C@H](NC(=O)c2ccsc2)c2ccccc2C12CCN(Cc1cnn(C)c1C)CC2,nt,6%,nt,nt
O=C(O)CCSc1nc2ccccc2n1-c1ccccc1,31,-11%,-11%[46.1 µM],4%[46.1 µM]
CC(=O)c1ccc(C(=O)NCc2nc(-c3ccccc3NC(=O)c3cc(C)oc3C)oc2C)cc1,nt,10%,nt,nt
Cn1ccsc1=NC(=O)c1ccc([N+](=O)[O-])o1,-91*,-8%,nt,nt
Cc1cc(C(C)(C)C)cc(C)c1S(=O)(=O)N1CC(=O)Nc2ccccc21,?,-20%,-35%,11µM*
Cn1nnnc1SCC(=O)Nc1nc2c(s1)CCCC2,107,nt,?,-7%
CC(C)OCCCNC(=O)c1ccc(NC(=O)C2CCCO2)cc1 (stereo not given),38,-5%,?,3%
CC(=O)OCCNc1cc(N2CCN(C)CC2)c2noc3c2c1C(=O)c1ccccc1-3,-32,?,nt,nt
COc1cccc(-n2c(/C=C/c3ccccc3O)nc3ccccc3c2=O)c1,?,0%,nt,?
CCC(C)Sc1ccc(-c2nc3ccccn3c2NCc2ccccc2)cc1OC (stereo not given),nt,40µM*,nt,nt
Cc1cccc2cc3c(N)c(C(=O)Nc4ccc(N5CCOCC5)cc4)sc3nc12,-19,nt,?,13µM*
Cc1ccc(S(=O)(=O)N(C)Cc2cc3cc(C)ccc3[nH]c2=O)cc1,-13,11%,nt,nt
COc1ccc(C(=O)N/N=C/c2cc(Br)ccc2O)cc1OC,-97*,-13%,8.9µM*,2.5µM*
COC(=O)Cc1nnn2c1CC(OC)c1cc(Br)ccc1-2 (stereo not given),-31,nt,nt,nt
Nc1c(C(=O)N2CCOCC2)sc2nc3c(cc12)CCCC3,?,11µM*,?,?
Cn1c(SCC(=O)N2CCCc3ccccc32)nnc1-c1ccccc1,8,nt,-2%,0%
SMILES,HCMV inh,FMDV inh,MARV entry inh,LASV entry inh
CN1Cc2cnnn2-c2ccccc2C1C#N (stereo not given),-64*,-18%,nt,nt
Cc1ccc(Cn2cnc3nc4c(cc3c2=O)CC(C)CC4)cc1 (stereo not given),91,82%,nt,20%[46.1 µM]
Cc1ccc(C(C)(C)C)cc1S(=O)(=O)N1CC(=O)Nc2ccccc21,-12,-5%,10µM*,?
COc1ccccc1NC(=O)CSc1nc2ccccc2c(=O)n1C,?,14µM*,nt,nt
N#Cc1cccc2c1-c1ccccc1/C2=N/NC(N)=S,nt,35µM*,?,?
Cc1c(C(=O)NCC2CCCN(C)C2)cnn1-c1ncc2c(n1)-c1ccccc1CCC2 (stereo not given),nt,0%,nt,nt
c1cn(-c2ncnc3sc4c(c23)CCCC4)cn1,-70*,0%,0%,21%
CCCn1c(=O)c(C(=O)NCc2ccncc2)c(O)c2ccccc21,-12,-1%,0%,-1%
CCCCn1c(=O)[nH]c(=O)c2c1nc(-c1ccc(OCCC)c(OCC)c1)n2CCOC,-28,-15%,-1%[46.1 µM],?
COc1ccc(CC(=O)Nc2cc(Cl)ccc2N2CCCC2)cc1,-63*,-9%,?,-15%
CCCCc1nc2ccn(CC(=O)N(C)C)c(=O)c2n1Cc1ccc(-c2ccccc2-c2nn[nH]n2)cc1,nt,-7%,nt,nt
Cc1ccc(Cl)cc1N1CCN(C(=O)C2CCN(S(=O)(=O)c3cnc[nH]3)CC2)CC1,2,-18%,-28%[46.1 µM],2%
Nc1c(C(=O)N2CCOCC2)sc2nc3c(cc12)CCC3,44,21%,nt,nt
Cc1cnc(C)c(-c2ccc(F)c3c2OC(CNC(=O)Cc2c(C)[nH]c4ccccc24)C3)n1 (stereo not given),nt,-9%,nt,nt
C#CCN1C(=O)[C@]2(O[C@H](COc3ccccc3)CC3=C2CCC3)c2ccccc21,nt,nt,-41%[14.2 µM],?
COc1ccc(CNS(=O)(=O)c2c(C)[nH]c(C)c2C(=O)N2CCCC2)cc1,-62*,-13%,nt,nt
Cn1c(=O)c2c(nc(Oc3ccccc3Cl)n2C)n(C)c1=O,-79*,?,16%[46.1 µM],19%[46.1 µM]
COc1ccc(-c2c3c(nc4sc5c(=O)[nH]c(C)nc5c24)CCC3)cc1,-88*,0%,?,8%
O=C1NC[C@@H](CCCCN2CCN(CCC3CCCCC3)C(=O)C2=O)N(Cc2ccccc2)C1=O,38,5%,nt,nt
Cc1ccc(NC(=O)CCc2c(C)nc3nc(C)nn3c2C)c(Cl)c1,-12,-7%,?,?
CCOC(=O)[C@]12Cc3cc(Cl)ccc3[C@H]1N(CC(=O)OC)C(=O)c1ccccc12,nt,10µM*,nt,nt
COc1ccccc1C(=O)N1CCC(c2c[nH]c3ccccc23)(c2c[nH]c3ccccc23)CC1,20,-28%,?,-19%[46.1 µM]
Fc1ccc(-n2nnc(-c3cccnc3)n2)cc1,49,72%,nt,nt
O=C(CC1CC1)Nc1ccc2c(c1)[C@@H]1C[C@H](CC(=O)NC3CCCC3)O[C@@H](CO)[C@@H]1O2,12,-11%,nt,nt
CN(Cc1ccccc1)C(=O)COC(=O)c1ccccc1SCC(=O)N1CCCC1,-61*,-14%,-2%,7%
COc1ccc(OCC(=O)Nc2ccc(C)cc2)cc1,-97*,31%,-3%,-11%
O=C(COC(=O)c1ccc([N+](=O)[O-])o1)NCc1ccc2c(c1)OCO2,-83*,-4%,nt,nt
Cc1ccc(-n2c(/C=C/c3ccc(Br)s3)nc3ccccc3c2=O)cc1C,-65*,-26%,nt,?
CCCNC(=O)COC(=O)c1ccccc1C(=O)c1ccc(Cl)c([N+](=O)[O-])c1,-113*,11µM*,3.2µM*,?

# Source: PubChem (National Center for Advancing Translational Sciences (NCATS))
